# Reference: PubChem BioAssay (EPA / NIEHS)
# “And” between values parts separate entries of the source, which are not always exact repeats. Equal entries are not always repeated. Some compounds were tested as several samples or in several runs, with calls that do not always agree. The source made the active and inactive calls. How the source made its calls: active means hit-call score of the fitted dose curve at least 0.9, where 1 is the maximum; inactive means score below 0.9.
# Columns and labels:
# Conditions in all cases: mRNA level, 48 h; actives raise or lower the signal
# [1] = read-out: Insulin-like growth factor-binding protein 1 (IGFBP1), IGFBP1 (gene 3484); assay: LTEA_HepaRG_IGFBP1: Life Technologies and Expression Analysis (LTEA) Assay for Insulin-like growth factor-binding protein 1 (IGFBP1) using HepaRG (AID 2283508)
# Procedure, shortened: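 HepaRG cells, plated 48 h then switched to serum-free induction medium, exposed in duplicate for 48 h to 8-point half-log series from 100 uM in 0.5% DMSO. mRNA measured by qRT-PCR, normalized to ACTB/GAPDH/POLR2A; bidirectional fit versus DMSO.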
# [2] = read-out: Interleukin 6 (IL6), IL6 (gene 3569); assay: LTEA_HepaRG_IL6: Life Technologies and Expression Analysis (LTEA) Assay for Interleukin 6 (IL6) using HepaRG (AID 2283509)
# Procedure, shortened: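 HepaRG cells exposed in duplicate for 48 h to eight half-log concentrations, top 100 uM, in 0.5% DMSO serum-free induction medium. mRNA measured by qRT-PCR, normalized to ACTB, GAPDH and POLR2A. Bidirectional fit versus DMSO.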
# [3] = read-out: Interleukin 6 Receptor (IL6R), IL6R (gene 3570); assay: LTEA_HepaRG_IL6R: Life Technologies and Expression Analysis (LTEA) Assay for Interleukin 6 Receptor (IL6R) using HepaRG (AID 2283510);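 on AC50: TaqMan qRT-PCR signal normalized to ACTB GAPDH and POLR2A housekeeping genes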
# Procedure, shortened: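 Readout is IL6R transcript level by TaqMan qRT-PCR, normalized to three housekeeping genes and fitted bidirectionally against 0.5% DMSO controls. Human HepaRG cells received chemicals for 48 h in serum-free induction medium, highest concentration 100 uM.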
# [4] = read-out: Potassium channel subfamily K member 1 (KCNK1), KCNK1 (gene 3775); assay: LTEA_HepaRG_KCNK1: Life Technologies and Expression Analysis (LTEA) Assay for Potassium channel subfamily K member 1 (KCNK1) using HepaRG (AID 2283511)
# Procedure, shortened: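 Differentiated HepaRG cells, 48 h exposure in serum-free induction medium with 0.5% DMSO; 8 concentrations, half-log from 100 uM, duplicate. KCNK1 mRNA by qRT-PCR, normalized to ACTB, GAPDH, POLR2A; bidirectional fit vs DMSO.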
# [5] = read-out: Keratin 19 (KRT19), KRT19 (gene 3880); assay: LTEA_HepaRG_KRT19: Life Technologies and Expression Analysis (LTEA) Assay for Keratin 19 (KRT19) using HepaRG (AID 2283512)
# Procedure, shortened: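 Differentiated HepaRG cells in serum-free induction medium, exposed 48 h in duplicate to 8 half-log concentrations up to 100 uM in 0.5% DMSO. KRT19 mRNA by qRT-PCR, normalized to ACTB, GAPDH, POLR2A; bidirectional fit vs DMSO.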
# [6] = read-out: JUN Transcription Factor, JUN (gene 3725); assay: LTEA_HepaRG_JUN: Life Technologies and Expression Analysis (LTEA) Assay for JUN Transcription Factor using HepaRG (AID 2283513)
# Procedure, shortened: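 Cells plated 48 h, medium switched to serum-free induction medium, then dosed 48 h (100 uM top, half-log dilutions, 0.5% DMSO). RNA isolated; JUN measured by qRT-PCR against three housekeeping genes; gain or loss fitted relative to DMSO.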
# [7] = read-out: Lipase C (LIPC), LIPC (gene 3990); assay: LTEA_HepaRG_LIPC: Life Technologies and Expression Analysis (LTEA) Assay for Lipase C (LIPC) using HepaRG (AID 2283514)
# Procedure, shortened: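 HepaRG cells, 48 h after plating, treated in duplicate for 48 h in serum-free induction medium over 8 half-log concentrations from 100 uM, 0.5% DMSO. LIPC mRNA by TaqMan qRT-PCR normalized to ACTB/GAPDH/POLR2A; bidirectional fit versus DMSO.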
# [8] = read-out: Lipoprotein lipase (LPL), LPL (gene 4023); assay: LTEA_HepaRG_LPL: Life Technologies and Expression Analysis (LTEA) Assay for Lipoprotein lipase (LPL) using HepaRG (AID 2283515)
# Procedure, shortened: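 Differentiated HepaRG cells, plated 48 h, then exposed 48 h in serum-free induction medium to 8 concentrations (top 100 uM, half-log steps) in 0.5% DMSO, duplicate. LPL mRNA measured by qRT-PCR, normalized to ACTB, GAPDH and POLR2A.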
# [9] = read-out: MicroRNA 122 (MIR122), gene 406906; assay: LTEA_HepaRG_MIR122: Life Technologies and Expression Analysis (LTEA) Assay for MicroRNA 122 (MIR122) using HepaRG (AID 2283516); further: the transcript read is the microRNA miR-122
# Procedure, shortened: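 HepaRG plated 48 h, switched to serum-free induction medium, then treated in duplicate for 48 h (100 uM top, half-log steps, 0.5% DMSO vehicle). RNA isolated, qRT-PCR performed, concentration-response fitted both directions relative to DMSO.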
# [10] = read-out: matrix metalloproteinase-10 (MMP10), MMP10 (gene 4319); assay: LTEA_HepaRG_MMP10: Life Technologies and Expression Analysis (LTEA) Assay for matrix metalloproteinase-10 (MMP10) using HepaRG (AID 2283517)
# Procedure, shortened: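 Differentiated HepaRG cells in serum-free induction medium exposed 48 h in duplicate to 8-point half-log series up to 100 uM in 0.5% DMSO. mRNA quantified by qRT-PCR, normalised to ACTB, GAPDH, POLR2A; bidirectional fit versus DMSO.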
# [11] = read-out: MYC, MYC (gene 4609); assay: LTEA_HepaRG_MYC: Life Technologies and Expression Analysis (LTEA) Assay for MYC using HepaRG (AID 2283518)
# Procedure, shortened: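 Differentiated HepaRG cells exposed 48 h in serum-free induction medium to 8 concentrations (top 100 uM, half-log steps; 0.5% DMSO), duplicate. MYC mRNA measured by Fluidigm qRT-PCR, normalized to ACTB, GAPDH, POLR2A; bidirectional fit versus DMSO.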
# [12] = read-out: matrix metalloproteinase-3 (MMP3), MMP3 (gene 4314); assay: LTEA_HepaRG_MMP3: Life Technologies and Expression Analysis (LTEA) Assay for matrix metalloproteinase-3 (MMP3) using HepaRG (AID 2283519)
# Procedure, shortened: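 HepaRG cells (~100,000/well) in serum-free induction medium were dosed in duplicate for 48 h with an 8-point half-log series from 100 uM, 0.5% DMSO. MMP3 mRNA was quantified by Fluidigm TaqMan qRT-PCR, normalized to three housekeeping genes.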
# [13] = read-out: Paternally Expressed 10 (PEG10), PEG10 (gene 23089); assay: LTEA_HepaRG_PEG10: Life Technologies and Expression Analysis (LTEA) Assay for Paternally Expressed 10 (PEG10) using HepaRG (AID 2283520)
# Procedure, shortened: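 HepaRG, 48 h post-plating → serum-free induction medium → 48 h chemical exposure (duplicate, 8-pt, max 100 uM, half-log, 0.5% DMSO) → lysis in RLT → TaqMan qRT-PCR for PEG10, ACTB/GAPDH/POLR2A normalisation.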
# [14] = read-out: Nuclear factor NF-kappa-B p105 subunit (Homo sapiens) (UniProt P19838); assay: LTEA_HepaRG_NFKB1: Life Technologies and Expression Analysis (LTEA) Assay for Nuclear Factor Kappa B Subunit 1 (NFKB1) using HepaRG (AID 2283521);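 on outcome: TaqMan qRT-PCR transcript normalised to ACTB GAPDH and POLR2A housekeeping genes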
# Procedure, shortened: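 Differentiated human HepaRG cells were exposed for 48 h in serum-free induction medium to eight concentrations (top 100 uM, half-log steps, 0.5% DMSO), in duplicate. NFKB1 mRNA was measured by TaqMan qRT-PCR, normalized to ACTB/GAPDH/POLR2A, and fitted bidirectionally against DMSO.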
# [15] = read-out: Protein phosphatase 2A (PPP2R4), PTPA (gene 5524); assay: LTEA_HepaRG_PPP2R4: Life Technologies and Expression Analysis (LTEA) Assay for Protein phosphatase 2A (PPP2R4) using HepaRG (AID 2283522)
# Procedure, shortened: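 Readout is PPP2R4 transcript level by microfluidic qRT-PCR after 48 h chemical treatment of human HepaRG liver cells. Concentrations spanned 100 uM downward in half-log steps; gain or loss of signal was fitted relative to DMSO.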
# [16] = read-out: Phosphatase and tensin (PTEN), PTEN (gene 5728); assay: LTEA_HepaRG_PTEN: Life Technologies and Expression Analysis (LTEA) Assay for Phosphatase and tensin (PTEN) using HepaRG (AID 2283523)
# Procedure, shortened: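 HepaRG cells, 48 h after plating, exposed in duplicate for 48 h in serum-free induction medium to 8 half-log concentrations up to 100 uM (0.5% DMSO). PTEN mRNA by qRT-PCR, normalized to ACTB, GAPDH, POLR2A; bidirectional fit versus DMSO.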
# [17] = read-out: solute carrier (SLC22A1), SLC22A1 (gene 6580); assay: LTEA_HepaRG_SLC22A1: Life Technologies and Expression Analysis (LTEA) Assay for solute carrier (SLC22A1) using HepaRG (AID 2283524)
# Procedure, shortened: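 Differentiated human HepaRG cells in serum-free induction medium, exposed 48 h in duplicate to 8-point half-log series from 100 µM top in 0.5% DMSO. SLC22A1 mRNA by TaqMan qRT-PCR normalized to ACTB, GAPDH, POLR2A; bidirectional fit versus DMSO.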
# [18] = read-out: Pyruvate Dehydrogenase Kinase 4 (PDK4), PDK4 (gene 5166); assay: LTEA_HepaRG_PDK4: Life Technologies and Expression Analysis (LTEA) Assay for Pyruvate Dehydrogenase Kinase 4 (PDK4) using HepaRG (AID 2283525)
# Procedure, shortened: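 HepaRG cells plated 48 h, then switched to serum-free induction medium and exposed in duplicate for 48 h to 8 half-log concentrations from 100 uM in 0.5% DMSO. PDK4 mRNA measured by qRT-PCR, normalized to ACTB, GAPDH and POLR2A; bidirectional fit versus DMSO.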
# [19] = read-out: NAD(P)H dehydrogenase [quinone] 1 (NQO1), NQO1 (gene 1728); assay: LTEA_HepaRG_NQO1: Life Technologies and Expression Analysis (LTEA) Assay for NAD(P)H dehydrogenase [quinone] 1 (NQO1) using HepaRG (AID 2283526)
# Procedure, shortened: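 HepaRG, 48 h post-plating → serum-free induction medium → test chemical 48 h (duplicate, 100 uM top, half-log x8, 0.5% DMSO) → RNA isolation → qRT-PCR, ACTB/GAPDH/POLR2A normalization; bidirectional curve fit vs DMSO baseline.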
# [20] = read-out: Nuclear factor erythroid 2-related factor 2 (Homo sapiens) (UniProt Q16236); assay: LTEA_HepaRG_NFE2L2: Life Technologies and Expression Analysis (LTEA) Assay for Nuclear factor erythroid 2-related factor 2 (NFE2L2) Transcription Factor using HepaRG (AID 2283527);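 on outcome: TaqMan qRT-PCR transcript level normalised to ACTB GAPDH and POLR2A housekeeping genes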
# Procedure, shortened: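 Differentiated human HepaRG cells, serum-free induction medium, exposed 48 h in duplicate to eight half-log concentrations up to 100 uM in 0.5% DMSO. NFE2L2 mRNA by Fluidigm TaqMan qRT-PCR, normalised to ACTB, GAPDH, POLR2A; bidirectional change versus DMSO.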
# Nuclear factor erythroid 2-related factor 2 (Homo sapiens), sequence (Q16236 whole entry, looked up): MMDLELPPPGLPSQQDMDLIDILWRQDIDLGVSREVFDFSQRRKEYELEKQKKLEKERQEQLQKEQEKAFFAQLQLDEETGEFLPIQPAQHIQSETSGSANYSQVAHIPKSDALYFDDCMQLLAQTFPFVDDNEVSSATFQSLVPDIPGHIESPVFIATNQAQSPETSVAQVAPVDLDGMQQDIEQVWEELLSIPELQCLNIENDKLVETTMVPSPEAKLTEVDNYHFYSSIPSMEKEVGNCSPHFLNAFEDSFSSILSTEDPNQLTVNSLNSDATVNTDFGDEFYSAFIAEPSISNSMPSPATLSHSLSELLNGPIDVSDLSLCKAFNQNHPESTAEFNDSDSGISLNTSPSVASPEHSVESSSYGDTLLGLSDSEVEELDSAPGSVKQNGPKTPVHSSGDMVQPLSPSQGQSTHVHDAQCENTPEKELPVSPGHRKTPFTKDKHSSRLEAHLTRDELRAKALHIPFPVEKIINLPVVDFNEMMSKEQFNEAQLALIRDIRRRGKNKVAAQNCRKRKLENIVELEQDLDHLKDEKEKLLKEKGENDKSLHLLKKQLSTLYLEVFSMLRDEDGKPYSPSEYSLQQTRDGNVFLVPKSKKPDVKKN
# Nuclear factor NF-kappa-B p105 subunit (Homo sapiens), sequence (P19838 whole entry, looked up): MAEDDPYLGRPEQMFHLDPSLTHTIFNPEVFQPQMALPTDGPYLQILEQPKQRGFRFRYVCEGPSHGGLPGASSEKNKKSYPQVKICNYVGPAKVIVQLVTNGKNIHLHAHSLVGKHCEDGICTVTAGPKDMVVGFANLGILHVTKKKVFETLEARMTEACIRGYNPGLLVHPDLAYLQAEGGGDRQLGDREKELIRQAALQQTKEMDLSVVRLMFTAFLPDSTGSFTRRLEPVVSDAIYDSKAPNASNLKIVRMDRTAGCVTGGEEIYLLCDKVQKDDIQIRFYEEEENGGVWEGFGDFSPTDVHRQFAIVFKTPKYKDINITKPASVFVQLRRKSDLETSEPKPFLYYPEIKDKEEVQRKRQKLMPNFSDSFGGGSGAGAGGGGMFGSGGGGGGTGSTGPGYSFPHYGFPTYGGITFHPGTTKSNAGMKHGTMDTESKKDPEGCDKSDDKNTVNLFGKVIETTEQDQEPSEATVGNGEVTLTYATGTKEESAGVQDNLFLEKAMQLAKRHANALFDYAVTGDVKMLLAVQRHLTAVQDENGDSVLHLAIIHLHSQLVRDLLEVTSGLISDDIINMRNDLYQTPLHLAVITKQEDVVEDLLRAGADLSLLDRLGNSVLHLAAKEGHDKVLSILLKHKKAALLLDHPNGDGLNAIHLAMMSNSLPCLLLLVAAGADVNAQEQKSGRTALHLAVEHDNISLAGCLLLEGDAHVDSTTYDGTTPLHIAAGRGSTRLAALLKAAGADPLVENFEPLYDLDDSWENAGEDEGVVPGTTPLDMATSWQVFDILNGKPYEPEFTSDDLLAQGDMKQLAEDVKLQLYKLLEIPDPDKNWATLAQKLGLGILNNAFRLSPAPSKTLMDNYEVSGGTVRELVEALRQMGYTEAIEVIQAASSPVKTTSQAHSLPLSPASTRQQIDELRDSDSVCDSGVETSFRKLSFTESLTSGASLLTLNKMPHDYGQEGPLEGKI
smiles,measurement,setting,value
CCOP(=S)(OCC)SCSP(=S)(OCC)OCC,outcome,[1],inactive
same,outcome,[2],inactive
same,AC50,[3],0.064 µM (active)
same,outcome,[4],inactive
same,outcome,[5],inactive
same,outcome,[6],inactive
same,outcome,[7],inactive
same,outcome,[8],inactive
same,outcome,[9],inactive
same,outcome,[10],inactive
same,AC50,[11],0.09 µM (active)
same,outcome,[12],inactive
same,outcome,[13],inactive
same,outcome,[14],inactive
same,outcome,[15],inactive
same,outcome,[16],inactive
same,outcome,[17],inactive
same,AC50,[18],20.4 µM (active)
same,outcome,[19],inactive
same,outcome,[20],inactive
COc1cc(-c2ccc(N)c(OC)c2)ccc1N,AC50,[1],86.9 µM (active)
same,outcome,[1],inactive
same,AC50,[2],13 µM (active)
same,outcome,[2],inactive
same,outcome,[3],inactive
same,outcome,[4],inactive
same,AC50,[5],42.3 µM (active)
same,outcome,[5],inactive
same,AC50,[6],50 µM (active)
same,outcome,[6],inactive
same,AC50,[7],50 µM (active)
same,outcome,[7],inactive
same,outcome,[8],inactive
same,AC50,[9],79.7 µM (active)
same,outcome,[9],inactive
same,outcome,[10],inactive
same,AC50,[11],50 µM (active)
same,outcome,[11],inactive
same,AC50,[12],39.3 µM (active) and 2.3 µM (active)
same,AC50,[13],50 µM (active)
same,outcome,[14],inactive
same,outcome,[15],inactive
same,outcome,[16],inactive
same,AC50,[17],50 µM (active)
same,outcome,[17],inactive
same,outcome,[18],inactive
same,outcome,[19],inactive
same,AC50,[20],50 µM (active)
same,outcome,[20],inactive
CC(=O)[O][Hg][c]1ccccc1,AC50,[1],4.6 µM (active)
same,AC50,[2],16 µM (active)
same,AC50,[3],20.6 µM (active)
same,outcome,[4],inactive
same,AC50,[5],4.54 µM (active)
same,AC50,[6],12.7 µM (active)
same,outcome,[7],inactive
same,AC50,[8],29.3 µM (active)
same,outcome,[9],inactive
same,AC50,[10],15.8 µM (active)
same,AC50,[11],24.2 µM (active)
same,AC50,[12],50 µM (active)
same,AC50,[13],50 µM (active)
same,AC50,[14],23.2 µM (active)
same,AC50,[15],28 µM (active)
same,AC50,[16],69.5 µM (active)
same,AC50,[17],2.33 µM (active)
same,AC50,[18],13.1 µM (active)
same,AC50,[19],12.3 µM (active)
same,AC50,[20],23.4 µM (active)
